Measurements as given in article PMC5540273 (PLoS ONE, 2017).

Tested on: LIMK1
Details: concentration: 1 μM, replicates: in singlicate; n = 1
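Note: KINOMEscan kinase panel screen.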

| Structure (SMILES) | %Inh [%] |
| --- | --- |
| CSc1ccc(-c2cc3ncnc(SCC(=O)O)c3s2)cc1 | 0 |
| COc1ccc(Nc2nccc(N3CCC(NC(=O)Nc4cc(C)ccc4C)C3)n2)cc1 (stereo not shown) [GSK1379741] | 0 |
| Nc1nc(-c2ccc3c(N)n[nH]c3c2)cc(N2CCCC2)n1 [GSK2227430] | 0 |
| c1ccc(-c2n[nH]cc2-c2ccnc3ccccc23)nc1 [GW271431] | 21 |
| O=C1NC(=O)C(N2CCc3ccccc32)=C1c1cccc(Cl)c1 [SB-408010] | 0 |
| COc1ccc(Nc2ncc(C#N)c(Nc3ccccc3C(N)=O)n2)cc1N1CCN(C)CC1.Cl [GSK1558669] | 85 |
| Cc1ccc(NC(=O)c2ccnc(N3CCN(C)CC3)c2)cc1-c1ccc(C(=O)NCC2CC2)cc1 [GW775604] | 0 |
| Cc1nnc(-c2ccc3occ(-c4ccc(C(C)O)cc4)c3c2)o1 (stereo not shown) | 29 |
| COc1ccc(COc2cc(-n3cnc4ccccc43)sc2C(N)=O)cc1 [GSK1024304] | 10 |
| CCc1nc(-c2cccc(C)c2)c(-c2ccnc(NCc3ccccc3)c2)s1 | 0 |
| NS(=O)(=O)c1cccc(-c2ccc3nccc(-c4cccc(S(N)(=O)=O)c4)c3c2)c1 [GW867253] | 0 |
| Cc1cccc(-c2nc(Nc3ccc4ncsc4c3)c3ccccc3n2)n1 [GW867588] | 4 |
| CC(C)Oc1ccc2c(-c3ccnc(Nc4ccc(N5CCN(C)CC5)cc4)n3)cnn2n1 [GW696155] | 85 |
| CN(C(=O)c1ccc(-c2cc(-c3c[nH]nc3-c3ccccn3)ccn2)cc1)C1CCOCC1 [GW810083] | 0 |
| COc1cc(Nc2nccc(N3CCC(NC(=O)c4cccc(NC(C)=O)c4)C3)n2)cc(OC)c1OC (stereo not shown) [GSK1379754] | 16 |
| NCCNS(=O)(=O)c1ccc(-c2ccnc3[nH]ccc23)cc1 [GSK977617] | 0 |
| O=C(NCCCN1CCOCC1)c1cccc(Nc2nccc(Nc3ccc(Oc4ccccc4)cc3)n2)c1 [GW663929] | 21 |
| COc1cc2c(cc1OC[C@@H](O)CO)ncc1c3ccc(C#N)cc3[nH]c21 | 0 |

| Structure (SMILES) | %Inh [%] |
| --- | --- |
| COc1ccc(CNC(=O)NC2CCN(c3ccnc(Nc4ccc(OC)cc4)n3)C2)cc1 (stereo not shown) [GSK1379727] | 0 |
| COc1ccc(S(=O)(=O)NC2CCN(c3cc(C)nc(Nc4cccc(C#N)c4)n3)CC2)cc1.O=C(O)C(F)(F)F [GSK1653539] | 0 |
| N#Cc1ccc(-c2cc(-c3c[nH]nc3-c3ccccn3)ccn2)cc1 [GW693028] | 16 |
| c1ccc(-c2cc(-c3c[nH]nc3-c3ccccn3)ccn2)cc1 [GW576604] | 0 |
| NCC(NC(=O)c1cc(-c2cn[nH]c2)c(-c2ccnc3[nH]ccc23)s1)c1ccccc1.O=C(O)C(F)(F)F.O=C(O)C(F)(F)F (stereo not shown) [GSK1325775] | 0 |
| Cn1cc(-c2ccc3c(c2)CCN3C(=O)Cc2ccccc2Cl)c2c(N)ncnc21 [GSK2608885] | 32 |
| O=c1cc(N2CCOCC2)nc2n(Cc3cccc(Cl)c3Cl)c(C3CC3)nn12 [GSK2358994] | 9 |
| COc1cc2c(cc1OCCN1CCN(C)CC1)ncc1c3ccc(C#N)cc3[nH]c21 | 0 |
| Cl.Nc1ncnc2occ(-c3ccc(NC(=O)Nc4cc(C(F)(F)F)ccc4F)cc3)c12 [SB-707548] | 25 |
| O=C1Cc2cc(Nc3nc(NCc4cccc(S(=O)(=O)C(F)(F)F)c4)ncc3C(F)(F)F)ccc2N1 | 1 |
| Cc1nnc(-c2ccc(C)c(-c3ccc(C(=O)Nc4ccc(NS(C)(=O)=O)cc4)cc3)c2)o1 [GW702865] | 0 |
| O=c1cc(N2CCOCC2)nc2n(Cc3cccc(F)c3)ccn12 [GSK2297430] | 9 |
| COc1ccc(Nc2nccc(N3CCC(NC(=O)Nc4cccc(C(C)=O)c4)C3)n2)cc1 (stereo not shown) [GSK1379731] | 1 |
| CCCCCc1nc2c(N)ncnc2n1CCCCC [SKF-97255] | 0 |
| Nc1nccc(-c2c(-c3ccc(F)cc3)ncn2C2CCN(CC(F)(F)F)CC2)n1 [SB-236560] | 5 |
| Fc1ccc(-c2ncn(CCCN3CCOCC3)c2-c2cccnc2)cc1 [SB-211743] | 9 |
| O=C(Nc1cccc(-c2nn3ncccc3c2-c2ccnc(Nc3cccc(C(F)(F)F)c3)n2)c1)c1c(F)cccc1F [GSK299495] | 9 |

Tested on: LIMK2
Details: concentration: 1 μM, replicates: in singlicate; n = 1

| Structure (SMILES) | %Inh [%] |
| --- | --- |
| CSc1ccc(-c2cc3ncnc(SCC(=O)O)c3s2)cc1 | 0 |
| COc1ccc(Nc2nccc(N3CCC(NC(=O)Nc4cc(C)ccc4C)C3)n2)cc1 (stereo not shown) [GSK1379741] | 0 |
| Nc1nc(-c2ccc3c(N)n[nH]c3c2)cc(N2CCCC2)n1 [GSK2227430] | 3 |
| c1ccc(-c2n[nH]cc2-c2ccnc3ccccc23)nc1 [GW271431] | 30 |
| O=C1NC(=O)C(N2CCc3ccccc32)=C1c1cccc(Cl)c1 [SB-408010] | 0 |
| COc1ccc(Nc2ncc(C#N)c(Nc3ccccc3C(N)=O)n2)cc1N1CCN(C)CC1.Cl [GSK1558669] | 93.4 |
| Cc1ccc(NC(=O)c2ccnc(N3CCN(C)CC3)c2)cc1-c1ccc(C(=O)NCC2CC2)cc1 [GW775604] | 0 |
| Cc1nnc(-c2ccc3occ(-c4ccc(C(C)O)cc4)c3c2)o1 (stereo not shown) | 0 |
| CC(C)(CN)c1nc(-c2ccc(Cl)c(O)c2)c(-c2ccncc2)[nH]1.O=C(O)C(F)(F)F [SB-477794] | 0 |
| COc1ccc(COc2cc(-n3cnc4ccccc43)sc2C(N)=O)cc1 [GSK1024304] | 7 |
| CCc1nc(-c2cccc(C)c2)c(-c2ccnc(NCc3ccccc3)c2)s1 | 0 |
| NS(=O)(=O)c1cccc(-c2ccc3nccc(-c4cccc(S(N)(=O)=O)c4)c3c2)c1 [GW867253] | 0 |
| Cc1cccc(-c2nc(Nc3ccc4ncsc4c3)c3ccccc3n2)n1 [GW867588] | 0 |
| CC(C)Oc1ccc2c(-c3ccnc(Nc4ccc(N5CCN(C)CC5)cc4)n3)cnn2n1 [GW696155] | 100 |
| CN(C(=O)c1ccc(-c2cc(-c3c[nH]nc3-c3ccccn3)ccn2)cc1)C1CCOCC1 [GW810083] | 0 |
| COc1cc(Nc2nccc(N3CCC(NC(=O)c4cccc(NC(C)=O)c4)C3)n2)cc(OC)c1OC (stereo not shown) [GSK1379754] | 0 |
| O=C(NCCCN1CCOCC1)c1cccc(Nc2nccc(Nc3ccc(Oc4ccccc4)cc3)n2)c1 [GW663929] | 22 |
| COc1cc2c(cc1OC[C@@H](O)CO)ncc1c3ccc(C#N)cc3[nH]c21 | 0 |

| Structure (SMILES) | %Inh [%] |
| --- | --- |
| COc1ccc(CNC(=O)NC2CCN(c3ccnc(Nc4ccc(OC)cc4)n3)C2)cc1 (stereo not shown) [GSK1379727] | 0 |
| COc1ccc(S(=O)(=O)NC2CCN(c3cc(C)nc(Nc4cccc(C#N)c4)n3)CC2)cc1.O=C(O)C(F)(F)F [GSK1653539] | 7 |
| N#Cc1ccc(-c2cc(-c3c[nH]nc3-c3ccccn3)ccn2)cc1 [GW693028] | 3 |
| c1ccc(-c2cc(-c3c[nH]nc3-c3ccccn3)ccn2)cc1 [GW576604] | 0 |
| NCC(NC(=O)c1cc(-c2cn[nH]c2)c(-c2ccnc3[nH]ccc23)s1)c1ccccc1.O=C(O)C(F)(F)F.O=C(O)C(F)(F)F (stereo not shown) [GSK1325775] | 28 |
| Cn1cc(-c2ccc3c(c2)CCN3C(=O)Cc2ccccc2Cl)c2c(N)ncnc21 [GSK2608885] | 6 |
| O=c1cc(N2CCOCC2)nc2n(Cc3cccc(Cl)c3Cl)c(C3CC3)nn12 [GSK2358994] | 8 |
| COc1cc2c(cc1OCCN1CCN(C)CC1)ncc1c3ccc(C#N)cc3[nH]c21 | 0 |
| Cl.Nc1ncnc2occ(-c3ccc(NC(=O)Nc4cc(C(F)(F)F)ccc4F)cc3)c12 [SB-707548] | 34 |
| O=C1Cc2cc(Nc3nc(NCc4cccc(S(=O)(=O)C(F)(F)F)c4)ncc3C(F)(F)F)ccc2N1 | 9 |
| Cc1nnc(-c2ccc(C)c(-c3ccc(C(=O)Nc4ccc(NS(C)(=O)=O)cc4)cc3)c2)o1 [GW702865] | 0 |
| O=c1cc(N2CCOCC2)nc2n(Cc3cccc(F)c3)ccn12 [GSK2297430] | 5 |
| COc1ccc(Nc2nccc(N3CCC(NC(=O)Nc4cccc(C(C)=O)c4)C3)n2)cc1 (stereo not shown) [GSK1379731] | 0 |
| CCCCCc1nc2c(N)ncnc2n1CCCCC [SKF-97255] | 0 |
| Nc1nccc(-c2c(-c3ccc(F)cc3)ncn2C2CCN(CC(F)(F)F)CC2)n1 [SB-236560] | 0 |
| Fc1ccc(-c2ncn(CCCN3CCOCC3)c2-c2cccnc2)cc1 [SB-211743] | 0 |
| O=C(Nc1cccc(-c2nn3ncccc3c2-c2ccnc(Nc3cccc(C(F)(F)F)c3)n2)c1)c1c(F)cccc1F [GSK299495] | 0 |
